# Bioassay records as filed in PubChem.
# Compounds with a hit are over-represented: about 2.1% of the library has one in this group of screens.
# EWS-Fli block – inhibitors of EWS/Fli oncoprotein transcriptional activity; A673 NR0B1-luciferase reporter, viability-normalised; inhibition, % at 12.6 µM; actives 0.67% (n = 350,000); AID 651661;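 active = mean inhibition of at least 50% after viability correction, with every replicate also passing that limit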;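 also: firefly luciferase signal divided by Alamar Blue viability fluorescence both relative to DMSO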
# KKLEB tox – reduces viability of KKLEB cystic fibrosis airway cells | AID 602141 | activity change (cytotoxicity), % at 5 µM | KKLEB CF airway cells viability, ATPlite luminescence, overnight; stronger effect = lower value; cells stimulated with P. aeruginosa culture filtrate | actives 0.36% (n = 360,000);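 active = corrected activity change at or below -50% at 5 µM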
# CF NFkB block – blocks PAF-induced NF-kB reporter in cystic fibrosis cells; actives 0.86% (n = 360,000); inhibition, % at 5 µM; AID 588850; KKLEB NF-kB-GFP reporter, GFP fluorescence overnight;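 active = at least 50% inhibition at 5 µM, scaled per plate between neutral and stimulator controls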;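 also: PAF is a Pseudomonas aeruginosa culture filtrate used as stimulus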
# PAX8 reporter – lowers PAX8-driven luciferase in RMG-I cells; RMG-I TPO-luciferase reporter, SteadyGlo, 24 h; inhibition, % at 12.6 µM; actives 1.2% (n = 360,000); AID 652154;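 active = mean replicate inhibition at least 60% with every replicate also reaching 60%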;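 also: luciferase light reporting Pax8 driven TPO promoter activity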
# HIF-2a block – HIF-2a inhibition; 786-0 RCC cells HIF-2a reporter, luciferase luminescence, overnight; inhibition, % at 18.8 µM; actives 0.72% (n = 360,000);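 active = inhibition of the luminescence signal of 40% or more relative to plate controls, in a single-dose primary screen at 18.75 µM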
# Hits are given with their value; - = inactive; ? = inconclusive; . = no result shown.
SMILES,EWS-Fli block,KKLEB tox,CF NFkB block,PAX8 reporter,HIF-2a block
C/C=C(\C)C(=O)N[C@@H](c1ccccc1)[C@@H](O)C(=O)O[C@H]1C[C@@]2(O)[C@@H](OC(=O)c3ccccc3)C3[C@](C)(C(=O)[C@H](OC(C)=O)C(=C1C)C2(C)C)[C@H](O)C[C@H]1OC[C@@]31OC(C)=O (stereo partly specified),58,-,-,.,-
O=c1[nH]c2ccccc2n1C1CCN(C(c2cccs2)c2nnnn2-c2ccc3c(c2)OCCO3)CC1 (stereo unspecified),-,-79,87,96,-
O=C(Cc1cccnc1)N1CCCCN2[C@H](C1)[C@H](c1ccc(C#CC3(O)CCCC3)cc1)[C@@H]2CO,-,.,.,-,.
O=C1NC(=O)C(=Cc2ccc(SC3CCCCC3)o2)C(=O)N1,-,-,-,-,52
CC(=O)OC12COC1CC(O)C1(C)C(=O)C(O)C3=C(C)C(O)CC(O)(C(OC(=O)c4ccccc4)C21)C3(C)C (stereo unspecified),72.6,-,-,.,-
CC(=O)O[C@@]12CO[C@@H]1C[C@H](OC1OCC(O)C(O)C1O)[C@@]1(C)C(=O)[C@H](O)C3=C(C)[C@@H](OC(=O)[C@H](O)[C@@H](NC(=O)c4ccccc4)c4ccccc4)C[C@@](O)([C@@H](OC(=O)c4ccccc4)C12)C3(C)C (stereo partly specified),55.3,-,-,.,-
CC(C)c1ccc(N2C(=O)NC(=O)/C(=C/C=C/c3ccco3)C2=O)cc1,.,-,84,-,-
O=C(Cc1ccccn1)N1CCCCN2[C@@H](CO)[C@@H](c3ccc(-c4ccccc4F)cc3)[C@@H]2C1,-,.,.,99,.
COC(=O)C1=C(c2cc3ccccc3s2)C[C@@H]2CC[C@H]1N2C(=O)NCc1ccc(C(F)(F)F)cc1,-,-,-,66,-
O=C(Cc1ccncc1)N1CCCCN2[C@H](CO)[C@@H](c3ccc(-c4ccncc4)cc3)[C@H]2C1,.,.,.,-,.
Cn1ncnc2c(=O)n(C)c(=O)nc1-2,.,-97,102,.,82
O=S1(=O)N(CCN2CC=C(c3c[nH]c4cc(F)ccc34)CC2)c2cccc3c2N1CCC3,-,-,-,85,-
CN1CCc2cc(O)cc3c2[C@H]1Cc1ccc(O)c(O)c1-3,-,-76.8,-,?,-
CCOc1ccc(N2C(=O)/C(=C\c3cccs3)C(=O)NC2=S)cc1,-,.,.,-,.
COC(=O)[C@@H]1[C@@H](CO)[C@@H]2Cn3c(ccc(C4=CCCCC4)c3=O)[C@H]1N2Cc1cccnc1,-,.,.,-,.
O=C(Cc1ccccn1)N1CCCCN2[C@H](CO)[C@@H](c3ccc(-c4ccc(F)cc4)cc3)[C@@H]2C1,-,.,.,-,.
COCC#Cc1ccc([C@@H]2[C@H]3CN(C(=O)Cc4ccccn4)CCCCN3[C@H]2CO)cc1,-,.,.,-,.
COC(=O)[C@H]1[C@H](CO)[C@H]2Cn3c(ccc(-c4cccc(F)c4)c3=O)[C@@H]1N2Cc1cccnc1,-,.,.,-,.
Cc1cc(OCC(=O)OC(C)(C)C)c2c3c(c(=O)oc2c1)CCC3,.,-,-,-,-
COc1ccc(OC(=O)N(C)C[C@H]2OCc3ccccc3-c3c(n(C)c4ccccc34)C(=O)N([C@H](C)CO)C[C@@H]2C)cc1,-,.,.,.,.
Cc1c2ccncc2c(C)c2c1[nH]c1ccccc12,.,-,83.1,.,-
COc1cc2c3cc1Oc1c(OC)c(OC)cc4c1[C@H](Cc1ccc(cc1)Oc1cc(ccc1O)C[C@H]3N(C)CC2)N(C)CC4,-,-,-,-,-
COc1cccc(C(c2nnnn2Cc2ccccc2)N2CCC(n3c(=O)[nH]c4ccccc43)CC2)c1OC (stereo unspecified),-,-75,87,91,-
O=C1NC(=S)NC(=O)C1=Cc1cccc2cc3ccccc3cc12,-,-,95,-,-
C[n+]1c(-c2ccccc2)c2cc(N)ccc2c2ccc(N)cc21,-,-,-,96,-
SMILES,EWS-Fli block,KKLEB tox,CF NFkB block,PAX8 reporter,HIF-2a block
O=C(C1CC1)N1C[C@@H]2N[C@H](C1)C2c1ccc(-c2cncnc2)cc1 (stereo partly specified),-,.,.,-,.
CC1C(OC(=O)CCC(=O)NC(C)(C)CO)O[C@H]2OC3(C)CC[C@H]4[C@H](C)CCC1C24OO3 (stereo partly specified),-,-,-,77,-
N#Cc1ccc(-c2ccc([C@H]3[C@H]4CN(C(=O)Cc5ccccc5)CCCCN4[C@H]3CO)cc2)cc1,-,.,.,-,.
Cc1[nH]n(-c2ccccc2)c(=O)c1C(c1ccc([N+](=O)[O-])cc1)c1c(C)[nH]n(-c2ccccc2)c1=O,.,-,55,.,-
COc1ccc(-c2ccc([C@@H]3[C@H]4CN(C(=O)Cc5ccncc5)CCCCN4[C@H]3CO)cc2)cc1,-,.,.,-,.
CC1=CC(=C2C(=O)NC(=S)NC2=O)C=C(C(F)(F)F)N1Cc1ccccc1,54,-,-,-,-
CCOC(=O)[C@]12Cc3cc(OC)ccc3[C@H]1N(C1CCCCC1)C(=O)c1ccccc12,57,.,.,76,-
O=C(Cc1ccccc1)N1CCCCN2[C@@H](CO)[C@@H](c3ccc(C#Cc4ccccc4)cc3)[C@@H]2C1,.,.,.,-,.
COC(=O)[C@H]1[C@H](CO)[C@H]2Cn3c(ccc(-c4ccccc4F)c3=O)[C@@H]1N2Cc1cccnc1,-,.,.,-,.
COc1cc2c(c(OC)c1OC)-c1ccc(O)c(=O)cc1[C@@H](NC(C)=O)CC2,-,-,-,-,-
CCN(CC)C(=O)c1ccc(NC(=O)Nc2ccccc2F)cc1,62,-,-,-,-
CC(C)C(NC(=O)C(C(C)C)N(C)C)C(=O)N(C)C(C(=O)N1CCCC1C(=O)N1CCCC1C(=O)NCc1ccccc1)C(C)C (stereo unspecified),56,-,64,76,-
Cc1cccc(C)c1-n1nnnc1C(c1cc2ccccc2o1)N1CCC(n2c(=O)[nH]c3ccccc32)CC1 (stereo unspecified),-,-,-,-,-
CCC(c1nnnn1-c1ccc2c(c1)OCCO2)N1CCC(n2c(=O)[nH]c3ccccc32)CC1 (stereo unspecified),-,-76,79,85,-
C/C=C/c1ccc([C@@H]2[C@@H](CO)N3CCCCN(C(=O)Cc4ccncc4)C[C@@H]23)cc1,-,.,.,-,.
CCCNC(=O)N1[C@@H]2c3ccc(-c4ccccc4OC)c(=O)n3C[C@H]1[C@H](CO)[C@H]2C(=O)O,-,.,.,-,.
O=c1[nH]c2ccccc2n1C1CCN(C(c2ccccc2OC(F)(F)F)c2nnnn2-c2ccc3c(c2)OCCO3)CC1 (stereo unspecified),-,-86,83,94,-
COC(=O)[C@]12OC[C@]34C([C@@H](O)[C@@H]1O)[C@]1(C)CC(=O)C(O)=C(C)[C@@H]1C[C@H]3OC(=O)[C@H](O)[C@@H]24 (stereo partly specified),-,-,-,-,44.9
O=C1NC(=S)N(c2ccccc2F)C(=O)/C1=C\c1cccs1,.,-,-,-,84
O=C(O)[C@H]1[C@H](CO)[C@H]2Cn3c(ccc(-c4ccncc4)c3=O)[C@@H]1N2C(=O)C1CC1,-,.,.,-,.
O=C(O)CCCc1ccc(N(CCCl)CCCl)cc1,-,-,-,-,-
CCC(C)C(=O)N[C@@H](c1ccccc1)[C@@H](O)C(=O)O[C@H]1C[C@@]2(O)[C@@H](OC(=O)c3ccccc3)C3[C@](C)(C(=O)[C@H](OC(C)=O)C(=C1C)C2(C)C)[C@@H](O)C[C@H]1OC[C@@]31OC(C)=O (stereo partly specified),56,-,-,.,-
